The nature of assay [1]: optical density shifts of acrAB sulA E. coli – strain DRC41, OD650, 48 h, E. coli filamentation inducer project, primary screen (AID 1152).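 Note: E. coli MC1000 strain DRC41 lacking acrAB efflux pump and sulA.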 Particulars: higher = more signal, called active from +8 up or from −8 down.
Assay [2] in a line: probe aLefty1 binding on compound microarray – biochemical, small-molecule microarray, 635/667 nm fluorescence, primary screen (AID 1153).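 Note: score merges spot fluorescence with signal-to-noise ratio from the scanned slide images.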 Particulars: higher = more signal.
Assay [3] can be described thus: plasmodial surface anion channel blockers, osmotic lysis – cell-based, P. falciparum Indochina, OD700, 1 h, primary screen (AID 1154). Particulars: P. falciparum Indochina infected RBC osmotic lysis, higher = more signal, called active from +8 up or from −8 down.
A short description of assay [4]: plasmodial surface anion channel blockers, osmotic lysis – cell-based, P. falciparum Indochina, OD700, 2 h, primary screen (AID 1155).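 Note: lysis reports solute entry through the parasite surface anion channel PSAC.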 Particulars: P. falciparum Indochina infected erythrocytes, higher = more signal, called active from +8 up or from −8 down.
A short description of assay [5]: changes in parasitized red cell lysis, either direction – P. falciparum Indochina, OD700, 3 h, PSAC antagonist project, primary screen (AID 1156). As to conditions: P. falciparum-infected erythrocytes, osmotic lysis, higher = more signal, called active from +8 up or from −8 down.
Assay [6] in a line: plasmodial surface anion channel blockers, osmotic lysis – cell-based, P. falciparum Indochina, OD700, 18 h, primary screen (AID 1157). Particulars: P. falciparum Indochina infected erythrocytes, osmotic lysis OD700, 18 h; higher = more signal, called active from +8 up or from −8 down.
Assay [7] is described as follows: S6 kinase pathway phospho-S6 level changes – cell-based, A549, cytoblot, luminescence, serum-stimulated, primary screen (AID 1158).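 Note: serum-stimulated A549 lung adenocarcinoma cells; signal is phosphorylated S6 detected by cytoblot immunostaining with HRP secondary.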 As to conditions: 5 h, higher = more signal.
Assay [8] has as its target NADPH oxidase 2 (Homo sapiens) (UniProt P04839). As to the kind of experiment: compounds shifting NOX2 Amplex Red fluorescence – cell-based, HEK293-NOX2, PMA-stimulated, NOX inhibitor project, primary screen (AID 1159). Note: test concentration not given here. Particulars: 45 min, higher = more signal, called active from +8 up or from −8 down.
The target of assay [9] is NADPH oxidase 4 (Homo sapiens) (UniProt Q9NPH5). As to the kind of experiment: compounds shifting NOX4 Amplex Red fluorescence – cell-based, HEK293-NOX4, tetracycline-induced, NOX inhibitor project, primary screen (AID 1160). Particulars: HEK293-NOX4, Amplex Red H2O2 fluorescence, 45 min; higher = more signal, called active from +8 up or from −8 down.
Chain of NADPH oxidase 4 (Homo sapiens) (Q9NPH5 whole entry, looked up): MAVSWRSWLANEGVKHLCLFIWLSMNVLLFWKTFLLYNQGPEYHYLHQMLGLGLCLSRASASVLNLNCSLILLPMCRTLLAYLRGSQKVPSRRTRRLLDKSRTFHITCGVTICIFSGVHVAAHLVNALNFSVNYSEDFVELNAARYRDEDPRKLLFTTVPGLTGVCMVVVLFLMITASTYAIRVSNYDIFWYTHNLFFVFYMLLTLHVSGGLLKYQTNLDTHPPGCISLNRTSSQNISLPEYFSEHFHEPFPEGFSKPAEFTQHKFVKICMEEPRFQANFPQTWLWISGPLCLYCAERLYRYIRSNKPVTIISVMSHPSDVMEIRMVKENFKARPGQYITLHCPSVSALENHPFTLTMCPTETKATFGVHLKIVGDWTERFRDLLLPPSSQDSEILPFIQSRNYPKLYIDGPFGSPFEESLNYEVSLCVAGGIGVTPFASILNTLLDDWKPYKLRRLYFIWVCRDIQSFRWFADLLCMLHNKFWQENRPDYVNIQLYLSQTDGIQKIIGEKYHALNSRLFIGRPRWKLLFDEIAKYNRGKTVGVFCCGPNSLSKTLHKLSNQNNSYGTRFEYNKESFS
For assay [10], the target named is NADPH oxidase 5 (Homo sapiens) (UniProt Q96PH1). As to the kind of experiment: compounds shifting NOX5 Amplex Red fluorescence – cell-based, HEK293-NOX5, NOX inhibitor project, primary screen (AID 1161). Particulars: HEK293-NOX5, ionomycin, 45 min, higher = more signal.
Chain of NADPH oxidase 5 (Homo sapiens) (Q96PH1 whole entry, looked up): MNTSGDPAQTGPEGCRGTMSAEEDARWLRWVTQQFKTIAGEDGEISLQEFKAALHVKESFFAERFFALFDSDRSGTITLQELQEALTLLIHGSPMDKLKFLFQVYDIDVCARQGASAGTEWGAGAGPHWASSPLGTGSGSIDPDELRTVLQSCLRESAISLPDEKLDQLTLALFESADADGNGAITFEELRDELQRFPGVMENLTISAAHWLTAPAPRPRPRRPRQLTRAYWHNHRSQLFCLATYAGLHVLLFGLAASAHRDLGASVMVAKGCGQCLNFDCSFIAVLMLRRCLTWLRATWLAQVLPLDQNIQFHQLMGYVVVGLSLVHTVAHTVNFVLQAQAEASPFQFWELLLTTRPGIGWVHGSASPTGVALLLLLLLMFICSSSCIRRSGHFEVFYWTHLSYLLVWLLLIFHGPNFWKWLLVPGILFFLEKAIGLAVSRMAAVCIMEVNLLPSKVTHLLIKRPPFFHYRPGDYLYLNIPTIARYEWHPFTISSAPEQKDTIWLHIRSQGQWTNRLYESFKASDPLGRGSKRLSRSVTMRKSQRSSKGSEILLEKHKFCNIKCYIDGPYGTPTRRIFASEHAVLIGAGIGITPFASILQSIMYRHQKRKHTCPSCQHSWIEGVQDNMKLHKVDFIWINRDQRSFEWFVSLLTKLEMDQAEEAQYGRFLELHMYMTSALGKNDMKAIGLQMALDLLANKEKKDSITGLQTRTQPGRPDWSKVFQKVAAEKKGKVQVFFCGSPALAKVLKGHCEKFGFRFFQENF
Assay [11] can be described thus: compound effects on lung adenocarcinoma cell viability – A549, calcein-AM fluorescence, 48 h, basal, profiling panel (AID 1162). Note: test concentration not given here. As to conditions: higher = more signal.
The nature of assay [12]: compound effects on differentiated 3T3-L1 adipocyte viability – cell-based, 3T3-L1 adipocytes, calcein-AM fluorescence, 48 h, basal, profiling panel (AID 1163). Note: test concentration not given here. Particulars: 3T3-L1 adipocytes viability, higher = more signal.
Assay [13] is described as follows: compound effects on hepatocellular carcinoma cell viability – HepG2, calcein-AM fluorescence, 48 h, basal, profiling panel (AID 1164). Note: test concentration not given here. As to conditions: higher = more signal.
Assay [14] is described as follows: compound effects on multiple myeloma cell viability – MM1S, calcein-AM fluorescence, 48 h, basal, profiling panel (AID 1165).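 Note: viability of MM1S multiple myeloma cells under basal unstimulated conditions; test concentration not given here.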 Particulars: higher = more signal.
Assay [15] can be described thus: calcein-AM signal in unstimulated myeloma cells – cell-based, calcein-AM fluorescence, 48 h, PK04 Diversity Set, profiling panel (AID 1166).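 Note: cells grown under basal conditions without added stimulus; test concentration not given here.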 Particulars: RPMI8226 myeloma viability, higher = more signal.
The nature of assay [16]: JC-1 mitochondrial signal, unstimulated HepG2 cells – cell-based, JC-1 fluorescence, 24 h, 100 nL compound, profiling panel (AID 1167). Note: test concentration not given here. Particulars: HepG2 mitochondrial potential, higher = more signal.
A short description of assay [17]: JC-1 mitochondrial signal, unstimulated adipocytes – cell-based, JC-1 fluorescence, 3T3-L1 adipocytes, 24 h, 100 nL compound, profiling panel (AID 1168). Note: test concentration not given here. As to conditions: JC-1 mitochondrial fluorescence, higher = more signal, called active from +8 up or from −8 down.
The nature of assay [18]: JC-1 mitochondrial signal, unstimulated myeloma cells – cell-based, JC-1 fluorescence, RPMI8226, 24 h, 100 nL compound, profiling panel (AID 1169). Note: test concentration not given here. Particulars: JC-1 mitochondrial potential fluorescence, higher = more signal.
Assay [19] can be described thus: JC-1 mitochondrial signal, unstimulated MM1S myeloma – cell-based, JC-1 fluorescence, 24 h, 100 nL compound, profiling panel (AID 1170). Note: test concentration not given here. Particulars: MM1S mitochondrial potential, higher = more signal.
Assay [20] is described as follows: resazurin metabolic signal in A549 cells – cell-based, resazurin fluorescence, 24 h, PK04 Diversity Set, profiling panel (AID 1171). Note: test concentration not given here. As to conditions: A549 viability, higher = more signal, called active from +8 up or from −8 down. (In general: Resazurin is reduced to fluorescent resorufin, in cell work by metabolically active cells.)

Calls of active or inactive are those of the source.

Chain of NADPH oxidase 2 (Homo sapiens) (P04839 whole entry, looked up): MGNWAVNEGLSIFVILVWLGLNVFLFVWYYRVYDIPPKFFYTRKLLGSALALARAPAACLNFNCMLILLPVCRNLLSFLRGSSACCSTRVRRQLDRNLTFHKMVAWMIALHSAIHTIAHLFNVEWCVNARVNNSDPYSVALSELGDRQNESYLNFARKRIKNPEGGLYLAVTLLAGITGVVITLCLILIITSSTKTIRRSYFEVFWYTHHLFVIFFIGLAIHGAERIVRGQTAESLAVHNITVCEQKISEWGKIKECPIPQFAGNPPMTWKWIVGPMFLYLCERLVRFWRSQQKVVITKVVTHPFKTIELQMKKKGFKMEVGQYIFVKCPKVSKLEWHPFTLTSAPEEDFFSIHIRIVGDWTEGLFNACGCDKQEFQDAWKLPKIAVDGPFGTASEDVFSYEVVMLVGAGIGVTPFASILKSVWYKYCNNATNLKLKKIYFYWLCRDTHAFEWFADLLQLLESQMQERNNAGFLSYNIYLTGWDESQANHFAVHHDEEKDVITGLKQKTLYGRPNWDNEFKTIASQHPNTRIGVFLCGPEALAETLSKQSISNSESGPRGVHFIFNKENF

Take `C#CCCCON=C1C[C@@H](O)[C@@H](O)[C@@H]2[C@@H]3C(=O)N(c4ccc(F)cc4F)C(=O)[C@@H]3CC[C@@H]12`: the z-score in [1] was 0.177 (inactive); in assay [3], 1.22 (inactive); in assay [4] it was 0.719 (inactive); in [5] it was 0.642 (inactive); in assay [6] it was 0.0591 (inactive); in assay [7], -0.404. Besides, the z-score is 2.01 (inactive) in [8]; 0.813 (inactive) in assay [9]; 0.0107 in assay [10]; -0.194 in assay [11]; -0.566 in assay [12]; -1.07 in assay [13]. Besides, the z-score was 0.344 in [14]; -0.865 in assay [15]; 0.843 in assay [16]; -1.15 (inactive) in assay [17]; 0.0995 in assay [18]; -0.413 in assay [19]. Besides, the z-score in assay [20] was 0.193 (inactive). For the same compound, the composite z-score in assay [2] was -0.147.

Consider `CC(C)(C)N1C(=O)[C@H]2[C@H]3[C@H](O)[C@H](O)CC(=NO[C@@H]4O[C@H](CO)[C@@H](O)[C@H](O)[C@H]4O)[C@H]3CC[C@H]2C1=O`, for which the z-score in assay [1] is -1.73 (inactive); in [3], 5.45 (inactive); in assay [4] it was 1.46 (inactive); in [5], 1.01 (inactive); in assay [6], 1.24 (inactive); in assay [7], -0.527. Also, the z-score in [8] is 0.192 (inactive); in assay [9], -0.912 (inactive); in assay [10] it was -3.69; in [11], -2.09; in assay [12] it was 1.08; in assay [13] it was -2.16. Besides, the z-score in [14] was -2.93; in assay [15], -3.96; in assay [16], -1.68; in assay [17] it was -1.81 (inactive); in assay [18], -0.344; in assay [19], -0.447. In assay [20], the z-score was -0.817 (inactive). In assay [2], this compound returned a composite z-score of -0.193.

Regarding `C=C(C)C(=O)OCC1CN2[C@@H](CC[C@@H](C)[C@@H]2c2ccc(Br)cc2)C(=O)O1` (stereo not given in full), the z-score in [1] is -0.949 (inactive); in assay [3] it was 3.23 (inactive); in assay [4], 0.672 (inactive); in assay [5] it was 0.189 (inactive); in assay [6] it was 0.491 (inactive); in [7] it was -0.48. In addition, the z-score in assay [8] was -0.0685 (inactive); in assay [9] it was -0.149 (inactive); in assay [10] it was -0.475; in assay [11] it was -0.0348; in assay [12], -0.518; in [13], -0.442. In addition, the z-score in assay [14] is 0.151; in assay [15] it was 0.0247; in [16], 0.684; in assay [17], -0.614 (inactive); in [18], -0.863; in assay [19], 0.169. Further, the z-score in [20] was 0.789 (inactive). In addition, the composite z-score in assay [2] stood at 0.183.

In the case of `COC(=O)CC=C[C@@H](C)[C@@H](C=NOC[C@H]1O[C@H](c2ccccc2)C=C[C@@H]1Oc1ccc(OC)cc1)OC`, the z-score in assay [1] was -0.425 (inactive); in [3], 4.7 (inactive); in assay [4], 1.15 (inactive); in assay [5] it was -0.469 (inactive); in [6] it was 0.393 (inactive); in assay [7] it was -0.516. In addition, the z-score in assay [8] is -0.323 (inactive); in assay [9] it was 0.338 (inactive); in assay [10], -0.549; in assay [11], 0.0124; in [12] it was -0.701; in assay [13], -0.56. The z-score in assay [14] was -0.831; in assay [15], -0.209; in assay [16] it was -1.05; in [17], -0.506 (inactive); in assay [18], 0.16; in [19], -0.327. The z-score in assay [20] was 1.06 (inactive). In assay [2], this compound registered a composite z-score of -0.148.

On to `CCC(=O)[C@@]1(O)C(=O)N2C(=C3C(=O)OCC[C@@H]31)N(Cc1ccccc1)C(C)=C(C(=O)OC)[C@H]2c1ccccc1`, for which the z-score in [1] is -0.426 (inactive); in assay [3], 0.246 (inactive); in [4], 0.633 (inactive); in assay [5], -0.242 (inactive); in assay [6], 0.465 (inactive); in assay [7], -0.131. The z-score was 0.0553 (inactive) in assay [8]; -0.147 (inactive) in assay [9]; 0.245 in assay [10]; -0.0783 in assay [11]; -1.09 in assay [12]; 0.237 in assay [13]. In addition, the z-score in [14] is -0.184; in [15] it was 0.596; in [16], -0.255; in [17] it was -0.0375 (inactive); in assay [18] it was -0.179; in [19], 0.676. In addition, the z-score in assay [20] was -0.342 (inactive). In [2], the composite z-score is -0.103.

Regarding `CC[C@@H](c1ccccc1)n1c(=O)n2n(c1=O)[C@H]1[C@H](O)[C@@H]3O[C@@H]3C(=NOC[C@@H](O)COCc3ccco3)[C@H]1CC2`, the z-score in assay [1] was -0.389 (inactive); in assay [3], 1.34 (inactive); in assay [4] it was -0.339 (inactive); in [5], -0.18 (inactive); in assay [6] it was -0.381 (inactive); in assay [7], 0.225. Besides, the z-score in [8] was -0.892 (inactive); in [9], 0.796 (inactive); in [10] it was 1.36; in assay [11] it was -0.335; in assay [12], -0.193; in assay [13] it was -0.378. For the same compound, the z-score in assay [14] was -0.0533; in [15], -0.736; in assay [16], -1.44; in [17], -0.368 (inactive); in [18], -0.465; in [19], 0.432. Also, the z-score in assay [20] was 0.0367 (inactive). Further, the composite z-score in assay [2] is -0.89.

(Values after PubChem BioAssay.)
